# Data reported in the supplement of paper PMC11634586.
# Where a name gives a salt, the structure may show the parent alone. A number with no mark means an inactive call.
# System: NCI-H1688
# Assay: inhibition of cell viability relative to untreated control (fraction); higher = stronger growth inhibition, active = 0.5 or more
# Settings: 30 µM; 24 h
# Protocol: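 Natural product library (TargetMol, 640 compounds) screened on NCI-H1688 SCLC cells at 30 µM for 24 h; viability by CCK-8 absorbance at 450 nm, normalised to untreated control and expressed as inhibition rate (fraction). Compounds with >50% reduction in viability were selected as hits.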
row,SMILES,inhibition of cell viability
1,COc1c2occc2cc2ccc(=O)oc12 [8-Methoxypsoralen],0.302
2,CC1(C)CCCC2(C)OC(=O)C=C12 (stereo not given) [Dihydroactinidiolide],0.194
3,N[C@@H](Cc1c[nH]c2ccccc12)C(=O)O [L-Tryptophan],-0.199
4,CC(=O)Oc1cc(C)c(OC(C)=O)c2ccccc12 [Menadiol Diacetate],0.384
5,CC(C)=CCC[C@](C)(O)[C@H]1CC[C@]2(C)[C@@H]1[C@H](O)C[C@@H]1[C@@]3(C)CC[C@H](O)C(C)(C)[C@@H]3[C@@H](O)C[C@]12C [Protopanaxatriol],-0.051
6,N[C@H]1C(O)O[C@H](CO)[C@@H](O)[C@@H]1O (stereo not given in full) [Glucosamine],-0.173
7,CC(C)c1cc(C(C)C)c(CC(=O)NS(=O)(=O)Oc2c(C(C)C)cccc2C(C)C)c(C(C)C)c1 [Avasimibe],0.757 (active)
8,CC1=C(/C=C/C(C)=C/C=C/C(C)=C/C(=O)O)C(C)(C)CCC1 [Tretinoin],0.00396
9,O=C(O)/C=C/c1ccc(O)c(O)c1 [Caffeic Acid],-0.0219
10,O=C(O)c1cccnc1 [Nicotinic acid],0.0212
11,O=c1ccc2ccc(O)cc2o1 [7-Hydroxycoumarin],-0.0276
12,CC(/C=C/C=C(\C)C(=O)O[C@@H]1O[C@H](CO[C@@H]2O[C@H](CO)[C@@H](O)[C@H](O)[C@H]2O)[C@@H](O)[C@H](O)[C@H]1O)=C\C=C\C=C(C)\C=C\C=C(/C)C(=O)O[C@@H]1O[C@H](CO[C@@H]2O[C@H](CO)[C@@H](O)[C@H](O)[C@H]2O)[C@@H](O)[C@H](O)[C@H]1O [Crocin],0.267
13,CC1=CC(=O)CC(C)(C)[C@@]1(O)/C=C/C(C)=C\C(=O)O [Abscisic acid],-0.139
14,Cc1cc2nc3c(=O)[nH]c(=O)nc-3n(C[C@H](O)[C@H](O)[C@H](O)COP(=O)(O)O)c2cc1C [Flavin mononucleotide],0.0137
15,Oc1cc(O)c2c(c1)O[C@H](c1ccc(O)c(O)c1)[C@H](O)C2 [Epicatechin],0.0727
16,OC[C@H]1O[C@@H](O[C@@H]2OC=C[C@H]3[C@H](O)[C@@H]4O[C@]4(CO)[C@@H]23)[C@H](O)[C@@H](O)[C@@H]1O [Catalpol],-0.0576
17,C=C(C)[C@H]1CC=C(C)C(=O)C1 [(S)-(+)-Carvone],0.248
18,CCCCOC(=O)c1ccc(O)cc1 [Butylparaben],0.197
19,CC1=C(/C=C/C(C)=C/C=C/C(C)=C/C=C/C=C(C)/C=C/C=C(C)/C=C/C2=C(C)CCCC2(C)C)C(C)(C)CCC1 [Beta-Carotene],0.426
20,C#C[C@]1(O)CC[C@H]2[C@@H]3CCc4cc(O)ccc4[C@H]3CC[C@@]21C [Ethynyl estradiol],0.639 (active)

row,SMILES,inhibition of cell viability
1,CNC1CCCN(c2c(F)cc3c(=O)c(C(=O)O)cn(C4CC4)c3c2OC)C1 (stereo not given) [Balofloxacin],0.118
2,O=C(O)c1cc(O)ccc1O [Gentisic acid],-0.166
3,CC1(C)C2CC[C@@]3(C)[C@@H](C(=O)C=C4[C@@H]5C[C@](C)(C(=O)O)CC[C@@]5(C)CC[C@@]43C)[C@]2(C)CC[C@H]1O (stereo not given in full) [Glycyrrhetinic acid(Enoxolone)],-0.198
4,COC(=O)[C@@H]1[C@H]2C[C@H]3c4[nH]c5ccccc5c4CCN3C[C@@H]2CC[C@@H]1O [Yohimbine hydrochloride],0.0994
5,NC(=O)NCCC[C@H](N)C(=O)O [Citrulline],-0.126
6,CCC(C)C(NC(=O)CNC(=O)C(CCC(N)=O)NC(=O)C1CCCN1C(=O)C(CC(=O)O)NC(=O)C(CCCNC(=N)N)NC(=O)C(NC(=O)C(NC(=O)C(N)CCCNC(=N)N)C(C)C)C(C)C)C(=O)NC(CCCNC(=N)N)C(=O)NC(C)C(=O)NC(Cc1c[nH]c2ccccc12)C(=O)NC(C(=O)NC(C)C(=O)NC(Cc1c[nH]c2ccccc12)C(=O)NC(CCCNC(=N)N)C(=O)NC(CC(N)=O)C(=O)NC(CCCNC(=N)N)C(=O)O)C(C)C (stereo not given) [Lysozyme],0.471
7,COc1c2occc2c(OC)c2c(=O)cc(C)oc12 [Khellin],0.168
8,C[C@H](CCC(=O)O)[C@H]1CC[C@H]2[C@@H]3CC[C@@H]4C[C@H](O)CC[C@]4(C)[C@H]3CC[C@]12C [Lithocholic acid],-0.0194
9,Cc1cc(O)c2c(c1)C(=O)c1cccc(O)c1C2=O [Chrysophanic Acid],-0.28
10,O=C1C=C(O)C(=O)c2ccccc21 [Lawsone],-0.319
11,NC[C@@H]1O[C@H](O[C@H]2[C@@H](O)[C@H](O[C@@H]3[C@@H](O)[C@H](N)C[C@H](N)[C@H]3O[C@H]3O[C@H](CO)[C@@H](O)[C@H](O)[C@H]3N)O[C@@H]2CO)[C@H](N)[C@@H](O)[C@@H]1O [Paromomycin Sulfate],-0.0298
12,Nc1ccccc1C(=O)CC(N)C(=O)O (stereo not given) [Kynurenine],-0.292
13,C=CC1=C(C)/C(=C/c2[nH]c(Cc3[nH]c(/C=C4\NC(=O)C(C)=C4C=C)c(C)c3CCC(=O)O)c(CCC(=O)O)c2C)NC1=O [Bilirubin],0.0432
14,O=c1ccc2cc3ccoc3cc2o1 [Psoralen],-0.0315
15,C[C@H]1[C@@H](O)O[C@@H]2O[C@@]3(C)CC[C@H]4[C@H](C)CC[C@@H]1[C@@]24OO3 [Dihydroartemisinin],0.644 (active)
16,Cc1ccc(C(C)C)cc2c(C)ccc1-2 [Guaiazulene],0.0813
17,Cc1ncc(CSSCc2cnc(C)c(O)c2CO)c(CO)c1O [Pyrithioxin],0.0153
18,C=C(C)[C@@H]1CC[C@]2(C(=O)O)CC[C@]3(C)[C@H](CC[C@@H]4[C@@]5(C)CC[C@H](O)C(C)(C)[C@@H]5CC[C@]43C)[C@@H]12 [Betulinic acid],0.622 (active)
19,O=C(OC[C@H]1O[C@@H](OC(=O)c2cc(O)c(O)c(OC(=O)c3cc(O)c(O)c(O)c3)c2)[C@H](OC(=O)c2cc(O)c(O)c(OC(=O)c3cc(O)c(O)c(O)c3)c2)[C@@H](OC(=O)c2cc(O)c(O)c(OC(=O)c3cc(O)c(O)c(O)c3)c2)[C@@H]1OC(=O)c1cc(O)c(O)c(OC(=O)c2cc(O)c(O)c(O)c2)c1)c1cc(O)c(O)c(OC(=O)c2cc(O)c(O)c(O)c2)c1 [Glycerite],0.821 (active)
20,CCOC(=O)/C=C/c1ccc(O)c(OC)c1 [Ethyl ferulate],-0.0133
